± gives the standard deviation of the averaged measurements.
Assays:
DLD1 [1] = experiment: cell viability (CellTiter-Glo) relative to plate median (fraction of plate median); higher = more viable cells; details: 5 µM; treatment time 24 h; reporter: 7TFP
In short: (§1)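 Cells were seeded in 384-well plates; these were colorectal cancer lines stably transduced with lentiviral 7TFP or TCF4/Wnt firefly luciferase reporters. After 24 h, library compounds went in at a final 5 µM, and exposure lasted 24 h. Parallel plates were then read for firefly luciferase or CellTiterGlo luminescence, each well normalised to its plate median, with two independent replicates averaged.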

HCT116 = experiment: as above; details: 5 µM; treatment time 24 h; reporter: TCF4/Wnt
In short: as §1

SW480 [2] = experiment: as above; details: 5 µM; treatment time 24 h; reporter: 7TFP
In short: as §1

DLD1 [3] = experiment: TCF/Wnt firefly luciferase reporter signal relative to plate median (fraction of plate median); higher = higher Wnt reporter signal; details: 5 µM; treatment time 24 h; reporter: 7TFP
In short: as §1

SW480 [4] = experiment: as above; details: 5 µM; treatment time 24 h; reporter: 7TFP
In short: as §1

Row | SMILES | cell viability (DLD1 [1]) | cell viability (HCT116) | cell viability (SW480 [2]) | TCF/Wnt firefly luciferase reporter signal (DLD1 [3]) | TCF/Wnt firefly luciferase reporter signal (SW480 [4])
1 | COc1cnc(NS(=O)(=O)c2ccc(N)cc2)nc1 | 0.973 ± 0.0057 | 1.04 ± 0.035 | 1.03 ± 0.035 | 1.04 ± 0.22 | 0.892 ± 0.055
2 | COc1c2c(c(O)c3c4c(c(C)cc13)[C@@H]1O[C@@]3(C(OC)OC)O[C@@H]1[C@@](O[C@H]1CC(O)[C@@](O)(C(C)=O)C(C)O1)(O4)[C@@]3(O)Cn1cnc3nc(N)[nH]c(=O)c31)C(=O)C(O)CC2O[C@H]1CC(C)(O)[C@H](OC(C)=O)C(C)O1 (stereo not given in full) [Gutingimycin] | 0.932 ± 0.022 | 0.966 ± 0.0057 | 0.946 ± 0.059 | 0.87 ± 0.14 | 0.898 ± 0.07
3 | Cc1cc(C)nc(NS(=O)(=O)c2ccc(N)cc2)n1 | 1.07 ± 0.11 | 0.975 ± 0.078 | 1.03 ± 0.047 | 1.025 ± 0.0071 | 1.08 ± 0.05
4 | CCC(=O)C(CC)C(O)C(C)CC(C)C1OC(=O)CC2(O)CC=C(C)C(O2)/C(C)=C/CCCC(OC2CC(OC(N)=O)C(O)C(C)O2)/C=C\C(C)C(O)C1C (stereo not given) | 1.08 ± 0.16 | 1 | 0.99 ± 0.015 | 0.87 ± 0.067 | 0.974 ± 0.025
5 | Cn1c(=O)c2nc[nH]c2n(C)c1=O | 0.996 ± 0.13 | 1.04 ± 0.021 | 1.07 ± 0.035 | 1.19 ± 0.014 | 0.986 ± 0.077
6 | O=C1NC(Cc2ccc(O)cc2)C(=O)N2CCCC12 (stereo not given) [Cyclo(tyrosylprolyl)] | 0.935 ± 0.0085 | 0.928 ± 0.023 | 0.9425 ± 0.0021 | 0.768 ± 0.15 | 0.959 ± 0.028
7 | COC(=O)[C@H](c1ccccc1Cl)N1CCc2sccc2C1 | 1.045 ± 0.0071 | 0.921 ± 0.02 | 1.07 ± 0.028 | 0.853 ± 0.041 | 0.906 ± 0.016
8 | CS(=O)(=O)CCCCN=C=S | 0.722 ± 0.18 | 0.8885 ± 0.00071 | 0.83 ± 0.03 | 0.83 ± 0.067 | 0.867 ± 0.12
9 | Cn1c(=O)c2nc(C3CCCC3)[nH]c2n(C)c1=O | 1.07 ± 0.064 | 1.05 ± 0.1 | 1.02 ± 0.047 | 1.01 ± 0.17 | 0.968 ± 0.039
10 | O=C(/C=C/C=C/c1ccc2c(c1)OCO2)N1CCCCC1 | 1 ± 0.038 | 1.05 ± 0.12 | 1.03 | 1.16 ± 0.18 | 1.08 ± 0.19
11 | CC[C@H](/C=C/[C@@H](C)[C@H]1CC[C@H]2[C@@H]3CC=C4C[C@@H](O)CC[C@]4(C)[C@H]3CC[C@]12C)C(C)C | 1.04 ± 0.096 | 1.14 ± 0.14 | 1.03 | 1.05 ± 0.014 | 1 ± 0.066
12 | C[C@]12CCC(=O)C=C1C=C[C@@H]1[C@@H]2CC[C@@]2(C)[C@H]1CC[C@@]21CCC(=O)O1 | 0.884 ± 0.075 | 0.899 ± 0.049 | 0.969 ± 0.044 | 1.1 ± 0.071 | 1.025 ± 0.0071
13 | COc1c(N2C[C@@H]3CCCN[C@@H]3C2)c(F)cc2c(=O)c(C(=O)O)cn(C3CC3)c12 | 0.861 ± 0.14 | 1.02 | 1.02 ± 0.069 | 1.1 ± 0.042 | 1 ± 0.013
14 | CC(=O)O[C@H]1C[C@@H](OC(C)=O)C(C)(C)C2CC(=O)[C@]3(C)C(CC[C@@]4(C)[C@H](C(=O)O)OC(=O)C5OC543)[C@]21C (stereo not given in full) | 0.985 ± 0.093 | 0.922 ± 0.028 | 1.01 ± 0.032 | 0.826 ± 0.027 | 0.95 ± 0.21
